The text below walks through data of PubChem BioAssay (NCI).

Compounds without any hit were thinned out: in the full panel of roughly 79,000, 15% have a hit. A number with no mark means an inactive call. Activity calls are given as the source filed them. Rule as the data show it: active = growth inhibition above about 70%; inactive = the rest.

A short description of assay [1]: NCI Yeast Anticancer Drug Screen. Data for the rad50 strain (AID 155).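 Also: 0% = growth of vehicle-only cultures of the same strain.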 The note with it: S. cerevisiae rad50 strain growth inhibition; at 50.0 µM; active compounds read high. The method in brief:
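Inhibition values express reduced yeast growth in compound-treated cultures relative to vehicle-treated controls.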

Assay [2] is described as follows: NCI Yeast Anticancer Drug Screen. Data for the mec2-1 strain (AID 157). The conditions noted are these: S. cerevisiae mec2-1 strain, at 50.0 µM, active compounds read high. The method in brief:
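Using mec2-1 yeast: add compound, measure growth, express inhibition versus vehicle-treated cultures.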

Assay [3] in a line: NCI Yeast Anticancer Drug Screen. Data for the sgs1 mgt1 strain (AID 161).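 Also: 0% = growth of cultures given vehicle only.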 The conditions noted are these: S. cerevisiae sgs1 mgt1 strain, at 50.0 µM, active compounds read high. The method in brief: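 Growth of a repair-deficient yeast mutant was monitored after compound treatment and expressed as inhibition relative to vehicle-treated cultures.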
Assay [4] is described as follows: NCI Yeast Anticancer Drug Screen. Data for the cln2 rad14 strain (AID 165).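 Also: 0% = growth equal to vehicle treated cultures.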 The note with it: S. cerevisiae cln2 rad14 strain, at 50.0 µM, active compounds read high. Put shortly:
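Yeast strain cln2 rad14, bearing defects in cell cycle control and DNA repair, serves as the test system; values reflect growth inhibition compared with vehicle.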

Assay [5] is described as follows: NCI Yeast Anticancer Drug Screen. Data for the bub3 strain (AID 167). The note with it: S. cerevisiae bub3 mutant strain, at 50.0 µM, active compounds read high. Put shortly: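 Steps: expose the mutant yeast strain to compound; grow alongside vehicle-treated cultures; measure growth; express inhibition against the vehicle cultures.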
The nature of assay [6]: NCI Yeast Anticancer Drug Screen. Data for the mlh1 rad18 strain (AID 175). The conditions noted are these: S. cerevisiae mlh1 rad18 strain growth inhibition; at 50.0 µM; active compounds read high. The method in brief:
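Steps: expose repair-defective yeast to compound; measure growth; express inhibition against vehicle-treated controls.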

As to `CN(C)CCCNC(=S)S`, the growth inhibition in assay [1] is -17%; in assay [2], -28.6%; in assay [3], 5.25%; in assay [4], 11.2%; in assay [5] it was -22.1%; in assay [6] it was -4.35%.
For the compound `CC(c1ccc2ccc3cccc4ccc1c2c34)C(C(=O)O)C(=O)O` (stereo unspecified), the growth inhibition was -0.85% in assay [1]; -15.8% in assay [2]; 8.6% in assay [3]; -7.15% in assay [4]; 0.75% in assay [5]; 5.7% in assay [6].
`CCCCCC(C/C=N/N(C)C)C(O)(C(F)(F)F)C(F)(F)F` (stereo unspecified): the growth inhibition in assay [1] is 1.35%; in assay [2], 2.1%; in assay [3], -5.15%; in assay [4], -5.15%; in assay [5] it was 15.4%; in assay [6], 73.2% (active).
In the case of `CC1(C)C(C#N)C1C1=C(N2CCOCC2)[C@]2(C)C(OC(=O)c3ccccc3)CC[C@@H]2C1` (stereo partly specified), the growth inhibition was -8.6% in assay [1]; -17.2% in assay [2]; -8.7% in assay [3]; 7.7% in assay [4]; 12.4% in assay [5]; 4.15% in assay [6].
For `CCCN(CCC)S(=O)(=O)c1ccc(NC(=O)OC(CC)c2ccco2)cc1` (stereo unspecified), the growth inhibition was 27.8% in assay [1]; -3.8% in assay [2]; 8% in assay [3]; 7.85% in assay [4]; -5.5% in assay [5]; 8.8% in assay [6].
With `CCN(CC)CCOCCO`, the growth inhibition in assay [1] was -8.6%; in assay [2], -16%; in assay [3] it was -0.65%; in assay [4] it was 11.7%; in assay [5], 0.95%; in assay [6] it was -2.15%.
On to `CC(=O)CC(=O)Nc1ccc(Cc2ccc(Br)cc2)cc1`, for which the growth inhibition in assay [1] was 23.7%; in assay [2] it was -5.55%; in assay [3], 9.55%; in assay [4] it was 18.5%; in assay [5], 4.15%; in assay [6], 18.9%.
Consider `Cn1c2nc(=O)n(-c3ccccc3)c(=O)c-2nc2c1CCCC2`, for which the growth inhibition in assay [1] is -4.95%; in assay [2], -10.7%; in assay [3], 1.55%; in assay [4], -6.45%; in assay [5], 3.9%; in assay [6], -60.7%.
For `NC(=O)N1N=C2c3ccccc3SC[C@H]2[C@@H]1c1ccccc1`, the growth inhibition in assay [1] was 29.5%; in assay [2] it was -23.2%; in assay [3] it was -26.8%; in assay [4], 2.55%; in assay [5], -20.9%; in assay [6], 21.6%.
Consider `CCCCCCCC/C=C/CCCCCCCC(=O)N(C)CC(=O)O`, for which the growth inhibition was -18.6% in assay [1]; -17% in assay [2]; 10.8% in assay [3]; -29.1% in assay [4]; 22.5% in assay [5]; -8.05% in assay [6].
`CC(C(=O)O)/C(=C\c1ccc2c(c1)OCO2)C(=O)O` (stereo unspecified): the growth inhibition is 8.15% in assay [1]; 11.3% in assay [2]; -12.9% in assay [3]; -7.7% in assay [4]; 12.9% in assay [5]; 16.8% in assay [6].
On to `COc1cc2c(cc1C(C)c1ccc(OC(C)C)cc1)OCO2` (stereo unspecified), for which the growth inhibition in assay [1] is -4.7%; in assay [2] it was -9.95%; in assay [3], -3.95%; in assay [4] it was -48.5%; in assay [5], -5.9%; in assay [6], -11.5%.
Turning to `Cc1nn(C(=O)c2ccccc2O)c2c1C(c1ccccc1)SC(N)=N2` (stereo unspecified), the growth inhibition in assay [1] is 16.6%; in assay [2], 17.6%; in assay [3], 25.2%; in assay [4], -5.25%; in assay [5], 30.9%; in assay [6], 9.3%.
Regarding `CCC(=O)Cc1cnccn1`, the growth inhibition in assay [1] is -47.1%; in assay [2], -32.5%; in assay [3], -12.3%; in assay [4] it was -10.1%; in assay [5], -9.15%; in assay [6], -12.4%.
Take `O=C(NCC1(O)CCCCC1)c1ccccc1`: the growth inhibition was 3.65% in assay [1]; -14.2% in assay [2]; -5.55% in assay [3]; -8.35% in assay [4]; 3.8% in assay [5]; 1.3% in assay [6].
`N=C1CCCC1C(=S)SCCC(N)=O` (stereo unspecified): the growth inhibition in assay [1] was -11.8%; in assay [2], -30.2%; in assay [3], -51.5%; in assay [4] it was 6.8%; in assay [5], -30.8%; in assay [6], 6.15%.
In the case of `CN(C)c1ccc(/C=C/C(=O)CC(=O)/C=C/c2ccc(N(C)C)cc2)cc1`, the growth inhibition was 22.2% in assay [1]; 21.3% in assay [2]; -28.2% in assay [3]; -27.4% in assay [4]; -4.3% in assay [5]; 0.8% in assay [6].
With `O=C(O)c1cc(O)[nH]c(=O)c1`, the growth inhibition in assay [1] is -12%; in assay [2], -105%; in assay [3], -22.6%; in assay [4], -48.5%; in assay [5], -26%; in assay [6], -16.2%.
With `N=C(N)c1cc(Cl)c(OCc2ccccc2)c(Cl)c1`, the growth inhibition is 9.7% in assay [1]; -12.7% in assay [2]; 1.15% in assay [3]; -10.7% in assay [4]; 3.85% in assay [5]; 12.8% in assay [6].
In the case of `CCOC(=O)C(C(=O)OCC)c1cnc2ccccc2c1Cl`, the growth inhibition is -0.7% in assay [1]; -9.45% in assay [2]; 6.55% in assay [3]; -40.5% in assay [4]; -4.5% in assay [5]; 2.85% in assay [6].
As for `CCN1CSC(=S)N(Cc2ccccc2)C1`, the growth inhibition was 16.9% in assay [1]; 6.3% in assay [2]; 50.3% in assay [3]; 4.55% in assay [4]; 28.2% in assay [5]; 32.6% in assay [6].
On to `N#C/C(=C/c1cccc(Oc2ccccc2)c1)c1ccccc1`, for which the growth inhibition is 11.7% in assay [1]; -28.2% in assay [2]; -0.55% in assay [3]; -1.5% in assay [4]; -23.1% in assay [5]; -14.4% in assay [6].
For `Cn1c(=O)c(C#N)c2n(C)c3ccccc3n2c1=O`, the growth inhibition was 64.8% in assay [1]; 17.4% in assay [2]; 13.8% in assay [3]; 2.25% in assay [4]; -36.1% in assay [5]; -0.15% in assay [6].
For the compound `CC1=C(C(=O)NNC(=O)c2ccccc2)CC(C(=O)NNC(=O)c2ccccc2)=C(C)N1`, the growth inhibition was -24.3% in assay [1]; 14.5% in assay [2]; 1.85% in assay [3]; -34.6% in assay [4]; -13.2% in assay [5]; -28.6% in assay [6].
For `CCOC(=O)C(NC(=O)Cc1ccccc1)C(=O)O` (stereo unspecified), the growth inhibition in assay [1] is -18.8%; in assay [2], 15.5%; in assay [3] it was -3.2%; in assay [4] it was -6.4%; in assay [5], -1.65%; in assay [6] it was 3.35%.
With `Clc1ccc(-n2ncc3c2-c2ccccc2CCC3)cc1`, the growth inhibition was 31.4% in assay [1]; -6.5% in assay [2]; 3.5% in assay [3]; 4.85% in assay [4]; 48.2% in assay [5]; 34.3% in assay [6].
As to `CCN(CC)CCCC(C)=O`, the growth inhibition in assay [1] was 9.25%; in assay [2], 21.6%; in assay [3] it was 28.2%; in assay [4] it was 18.6%; in assay [5], 13%; in assay [6], 3.4%.
In the case of `CN(C)CCO[Si](C)(c1ccccc1)c1ccc(F)cc1` (stereo unspecified), the growth inhibition is 16.6% in assay [1]; -7.95% in assay [2]; 20.6% in assay [3]; -10.1% in assay [4]; 11.8% in assay [5]; 3.95% in assay [6].
Turning to `CCc1[nH]nc(-c2n[nH]c(CC)c2C)c1C`, the growth inhibition is -66.8% in assay [1]; -24.9% in assay [2]; -20.1% in assay [3]; -26.4% in assay [4]; -13.7% in assay [5]; -9.3% in assay [6].
With `CC1(C)OC2OC(C3COS(=O)O3)C(Cl)C2O1` (stereo unspecified), the growth inhibition in assay [1] was -2%; in assay [2], 2.45%; in assay [3], -1.4%; in assay [4], -48.8%; in assay [5], -0.7%; in assay [6], 8.6%.
Regarding `CN(C)C(=S)/N=c1\ssc(=S)n1C1CCCCC1`, the growth inhibition is -22.1% in assay [1]; 2.55% in assay [2]; 6.45% in assay [3]; -49.6% in assay [4]; 25.7% in assay [5]; -11.5% in assay [6].
For `O=C1c2c(/C=C/c3ccc(Cl)c(Cl)c3)nc3ccccc3c2C(=O)N1CCN1CCCCC1`, the growth inhibition was 89.3% (active) in assay [1]; 50.6% in assay [2]; 83.2% (active) in assay [3]; 17.9% in assay [4]; 18.4% in assay [5]; 79.3% (active) in assay [6].
In the case of `N#Cc1c(-c2ccccc2)cn2c1[nH]c(=O)c1ccccc12`, the growth inhibition in assay [1] was 4%; in assay [2], -6.65%; in assay [3], 11.2%; in assay [4], 5.45%; in assay [5] it was -17.9%; in assay [6] it was 1.05%.
On to `COc1ccc(N(C(=O)Nc2ccc(Cl)c(Cl)c2)c2ccccc2)cc1`, for which the growth inhibition in assay [1] was -32.1%; in assay [2] it was -28.4%; in assay [3], -19.2%; in assay [4], -1.45%; in assay [5], 14.3%; in assay [6], -10.4%.
Turning to `O=C(CI)Nc1ccc2oc(=O)c(C(=O)O)cc2c1`, the growth inhibition in assay [1] is -7%; in assay [2] it was -6.05%; in assay [3], 4.85%; in assay [4], -64.4%; in assay [5] it was -2.9%; in assay [6], -12.8%.
On to `O=c1cc[nH]c2c(Cl)cccc12`, for which the growth inhibition in assay [1] is -8.15%; in assay [2], -20.9%; in assay [3], -5.05%; in assay [4] it was 0.95%; in assay [5], 2%; in assay [6] it was -2.9%.
As to `CN(C)Cc1c(C(O)(c2ccccc2)c2ccccc2)cc2ccccc2c1Cl`, the growth inhibition is -12.8% in assay [1]; -15.3% in assay [2]; -25.6% in assay [3]; -3% in assay [4]; 1.05% in assay [5]; -10.4% in assay [6].
As to `CC1=CC2=C(OCO1)C(=O)c1ccccc1C2=O`, the growth inhibition in assay [1] is 7.25%; in assay [2], 14.6%; in assay [3], -21.6%; in assay [4], -17.1%; in assay [5], 44.3%; in assay [6] it was 8.95%.
For `NC1CCCCCC1`, the growth inhibition in assay [1] was 2.95%; in assay [2], -7.25%; in assay [3] it was 0.8%; in assay [4], 3.25%; in assay [5] it was 8.45%; in assay [6], -2.4%.
`CC(C)/C(Cl)=N/OC(=O)Nc1ccc(Br)cc1`: the growth inhibition was 34.6% in assay [1]; 47.5% in assay [2]; 90.5% (active) in assay [3]; 24.1% in assay [4]; 69.3% in assay [5]; 81.8% (active) in assay [6].
As for `O=C(CC(c1ccccc1)C(Sc1ccccc1)(Sc1ccccc1)Sc1ccccc1)c1ccccc1` (stereo unspecified), the growth inhibition in assay [1] is 13.2%; in assay [2], 15.3%; in assay [3], 13.4%; in assay [4], 3%; in assay [5] it was -1.35%; in assay [6], 7.25%.
